The campaign covered roughly 48,000 compounds. About 13,000 (27%) showed an effect of 50% or more. This is one part of the list.

This test relates to Wolbachia pipientis. Nature of the test: Anti-Wolbachia Cell-Based Screen. It is filed as functional. More on the design: scale not given: in the data most compounds retested in dose-response had high values. The conditions noted are these: 5 µM.
Consider `COCCCNC(=O)COc1ccccc1C(F)(F)F`, for which the “Percent Effect” value is on record as 10.69%.

Regarding `O=C(c1cc(Cl)ccc1OC1CCN(C2CCCC2)CC1)N1CCCO1`, the “Percent Effect” value is on record as -1.079%.

`Cc1cnc(CN(C)C2CCN(CCn3cc(C#N)cn3)C2)o1` (stereo not drawn): the “Percent Effect” value was 2.575%.

On to `Cn1c(C(=O)N2CCC(C(N)=O)C2)c(Cl)c2ccccc21` (stereo not drawn), for which the “Percent Effect” value was 50.27%.

As to `O=C(c1ccc(N2CCCC2)nn1)N1CCc2ccccc21`, the “Percent Effect” value was 13.46%.

Consider `Nc1nc(N2CCCCC2)ncc1C(=O)NCc1ccc(F)c(Cl)c1`, for which the “Percent Effect” value is reported as 94.05%.

With `CCCN(CC)Cc1ccc(C(=O)NCC2COCCO2)c(=O)[nH]1` (stereo not drawn), the “Percent Effect” value is -4.085%.

As to `CCC1c2ccc(C)n2CCN1C(=O)Cn1cnc2sc(C)cc2c1=O` (stereo not drawn), the “Percent Effect” value was found to be 132.6%.

For the compound `Cc1nnsc1C(=O)NCc1cccnc1N(C)Cc1ccccc1`, the “Percent Effect” value was -7.662%.

Regarding `COc1ccc([C@@H]2CN(Cc3ccncc3)C[C@H]2N(C)C)cc1`, the “Percent Effect” value stood at 115.9%.

Regarding `COc1ccccc1CNC(C)c1ccc(-n2ccnc2)cc1.Cl` (stereo not drawn), the “Percent Effect” value is 2.759%.

With `CN1C(=O)CO[C@H](c2ccc(NC(=O)NC(C)(C)C)cc2)[C@H]1CO`, the “Percent Effect” value amounted to -13.32%.

For the compound `CCOC(=O)[C@]12CCCN(Cc3ccco3)C[C@H]1CN(S(C)(=O)=O)C2.O=C(O)C(F)(F)F`, the “Percent Effect” value turned out to be 113.6%.

For `O=C1CCC2(CCN(CCSc3ccccc3)CC2)CN1CCCO`, the “Percent Effect” value is -17.17%.

As for `CC(C1CC1)N(C)Cc1nnc(-c2ccco2)o1` (stereo not drawn), the “Percent Effect” value is -0.554%.

Take `CC(C)(C)c1noc(CCC(=O)N2CCNC(=O)C2)n1`: the “Percent Effect” value amounted to -18.81%.

Regarding `CC(C)NC(=O)CN1CCN(CC2CCOc3ccccc3C2)CC1` (stereo not drawn), the “Percent Effect” value was -2.637%.

For `N#Cc1cnc(N2CCC3(CC2)OCCO3)nc1N`, the “Percent Effect” value worked out at 125%.

Take `COc1ccc(C)cc1CCNS(=O)(=O)c1ccc2c(c1)CCC(=O)N2`: the “Percent Effect” value is -14.2%.

Consider `Cl.Cl.O[C@@H]1C[C@@](CNCC2CCCC2)(COc2cccnc2)C[C@@H]1O`, for which the “Percent Effect” value is listed as -14.64%.

`Cc1nc(COCc2cnc3n2CCN(C)C3C)cs1.O=C(O)C(F)(F)F` (stereo not drawn): the “Percent Effect” value is reported as 0.7983%.

As for `CN1C(Cn2cccn2)C[C@@H]2CN(Cc3cnn(C)c3)CC[C@@H]21` (stereo partly drawn), the “Percent Effect” value was determined as 88.14%.

On to `CN(C)CCN1CCC2(CCN(C(=O)c3ccncc3)CC2)C1=O.O=C(O)C(F)(F)F.O=C(O)C(F)(F)F`, for which the “Percent Effect” value is 99.78%.

In the case of `Cc1nc2c(c(N3CC=CC3)n1)CCN(c1ncccc1C(N)=O)CC2`, the “Percent Effect” value turned out to be -4.106%.

As to `CC(C)(C)OC(=O)NCC1CCN(C(=O)c2cc(Cl)c[nH]2)CC1`, the “Percent Effect” value was 10.1%.

As for `Cc1ccsc1-c1nnc(SCC(=O)O)n1C(C)c1ccccc1` (stereo not drawn), the “Percent Effect” value is reported as -0.1706%.

On to `CC(CN1CCN(C)CC1)NC(=O)c1cc(Cl)c2c(c1)OCO2` (stereo not drawn), for which the “Percent Effect” value was -52.56%.

Turning to `COc1ccc(CN2CCn3cc(CNC(=O)CC4CC4)nc3C2)cc1.O=C(O)C(F)(F)F`, the “Percent Effect” value is reported as -3.28%.

Consider `COc1ccc(CSCC(O)CO)c(Cl)c1` (stereo not drawn), for which the “Percent Effect” value is on record as -5.402%.

With `CC(C)NC(=O)[C@H]1C[C@@H]2CN(C(=O)NC(C)C)C[C@H]1O2`, the “Percent Effect” value was -20.07%.

As to `CC(C)CNC(=O)c1cccc(Oc2ccc3nncn3n2)c1`, the “Percent Effect” value worked out at 96.36%.

Consider `COCCN(Cc1sccc1C)C(=O)C1CCN(C(C)C)CC1`, for which the “Percent Effect” value is reported as 1.745%.

Consider `CC(C)N1CCCC(C(=O)NCc2noc(Cc3ccccc3)n2)C1` (stereo not drawn), for which the “Percent Effect” value worked out at -0.7063%.

In the case of `CC(c1ccccc1)N(C)C(=O)CN1CCN(c2cnccn2)CC1` (stereo not drawn), the “Percent Effect” value is -4.354%.

`NC1(CN2CCOCC2)CCCCC1`: the “Percent Effect” value is on record as 80.74%.

`COCC(=O)NC[C@H]1CC[C@H](c2nnc(-c3ccncc3)o2)CC1`: the “Percent Effect” value is reported as 130.9%.

In the case of `CCc1nc(C)c(CN2CCCC(c3nn(C)c(=O)n3CC)C2)[nH]1` (stereo not drawn), the “Percent Effect” value was found to be 1.561%.

In the case of `CC(C)CS(=O)(=O)CCNc1ncccn1`, the “Percent Effect” value turned out to be -11.8%.

Consider `Cc1nc(CN(Cc2ccccc2)C2CCS(=O)(=O)C2)oc1C` (stereo not drawn), for which the “Percent Effect” value is recorded as 1.056%.

For `COCCCNC(=O)Cc1cc(-c2ccccc2)on1`, the “Percent Effect” value is -3.078%.

`CCOc1ccc(CNC2CCCN(c3cccnn3)C2)cc1OC` (stereo not drawn): the “Percent Effect” value stood at -5.556%.

As to `Cn1cc(C2CCCN2C(=O)CCCc2nc3ccccc3[nH]2)cn1` (stereo not drawn), the “Percent Effect” value is 0.1259%.

As to `CC(=O)N1CC[C@H]2OCC[C@@]2(C(=O)NCc2ccco2)C1`, the “Percent Effect” value is on record as 16.6%.

`CNC(=O)[C@@H](c1ccccc1)N1CCC[C@H]1C(=O)NC1CCCCC1.Cl`: the “Percent Effect” value is 13.78%.

As to `CC(=O)N1CCN(C(=O)CN2CCN(c3cccc(C)c3)CC2)CC1`, the “Percent Effect” value is 4.87%.

Regarding `Cc1ccc(N2CCc3ncnc(C)c3CC2)nn1`, the “Percent Effect” value came out at 98.11%.

For `COc1cccc(COCC(=O)N2CCCC(n3ccnc3)C2)c1` (stereo not drawn), the “Percent Effect” value is -0.4033%.

For `COC(=O)C(NC(=O)Nc1ccc(C(C)=O)cc1)C(C)C` (stereo not drawn), the “Percent Effect” value is 123.5%.

`Cc1cnn(Cc2cc(F)ccc2F)c1NC(=O)C1CCOCC1`: the “Percent Effect” value is -4.081%.

Regarding `O=C(Cn1cnnn1)Nc1ccc(F)cc1OCC1CC1`, the “Percent Effect” value was 11.02%.

Consider `CNC(=O)CN1CCC(NC(=O)C(C)Oc2ccccc2C#N)CC1` (stereo not drawn), for which the “Percent Effect” value came out at 0.1216%.

As for `Cc1ccc(C)c(OCc2cc(C(=O)N(C)Cc3cnn(C)c3)no2)c1`, the “Percent Effect” value stood at -13.61%.

On to `CC(C(=O)N(C)Cc1nnc2n1CCC2)S(C)(=O)=O` (stereo not drawn), for which the “Percent Effect” value worked out at 0.343%.

These data come from ChEMBL document CHEMBL3988442, “University of Dundee, Small-Polar-MMV Screening Library” (2021).
